Laboratory results published in PubChem BioAssay AID1508625 (Wald Lab, School of Medicine, Case Western Reserve …, 2021).

Assay: enhancers of NK cell killing of ovarian tumor cells, primary screen, imaging, OVCAR3, primary NK cells, calcein-AM imaging (AID 1508625);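 also: compound given to NK cells 16 h before adding targets at 1.5 to 1 ratio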
Conditions: OVCAR3 lysis by primary NK cells, at 5 µM; z-score: measured here: robust Z-score, single-point normalisation

SMILES | corrected activity, negative = more killing [%] | z-score
O=C(NCCc1ccccc1Cl)C1CC(=O)N(C2CCCCC2)C1 (configuration not stated) | -2.73 | -1.04
CCc1ccc(N2C(=O)CSC2c2ccc(Br)cc2)cc1 (configuration not stated) | -3.8 | -1.62
O=C(COc1ccc(Cl)cc1)N1CCN(C(=O)c2ccccc2F)CC1 | -1.94 | -0.865
COc1ccccc1OCC(=O)N=Nc1c(O)[nH]c2c(C)cc(Br)cc12 | -2.87 | -1.13
CC1C(=O)NN=C1C(=O)NN=Cc1cccnc1 (configuration not stated) | -3.57 | -1.56
COc1ccc(NC(=O)c2coc(=O)c3ccccc23)cc1Cl | -3.91 | -1.24
O=C(CCCCCn1c(=S)[nH]c2cc3c(cc2c1=O)OCO3)N1CCN(c2ccc(Cl)cc2)CC1 | -2.25 | -0.597
COc1cccc(NS(=O)(=O)c2ccc3c(c2)[C@H]2C=CC[C@H]2[C@@H](c2ccccc2Cl)N3)c1 | -8.83 | -2.64
COc1cc(OC)c(C=Nc2ccc(OC(F)(F)F)cc2)cc1Br | -1.81 | -0.768
CCC(SC1=NCCS1)C(=O)Nc1ccc(S(N)(=O)=O)cc1 (configuration not stated) | -2.81 | -1.06
COC(=O)c1ccc(COC(=O)c2cc3ccccc3oc2=O)cc1 | -2.06 | -1.15
CCC(C)NC(=O)c1ccc2c(=O)n(CCN(CC)CC)c(=S)[nH]c2c1 (configuration not stated) | -4.1 | -1.09
COc1ccccc1OCc1cccc([N+](=O)[O-])c1 | -5.65 | -3.15
O=c1cc(-c2ccc([N+](=O)[O-])cc2)nc2c(-c3ccc(Cl)cc3)c(Cc3ccccc3)[nH]n12 | -1.76 | -0.911
COc1ccc2c(c1OC)C(=O)OC2CC(=O)c1ccc(C)cc1 (configuration not stated) | -8.12 | -1.71
CCN(C(=O)c1cc2c(=O)n3cccc(C)c3nc2s1)c1ccccc1 | -6.23 | -1.77
COc1ccccc1CNC(=O)c1sc2ncnc(N3CCOCC3)c2c1C | -0.847 | -0.308
COC(=O)c1cc(OC)c(OC)cc1NC(=O)c1cc(Cl)ccc1Cl | -1.51 | -0.842
O=C(Nc1ccc2nn(-c3cccc(Cl)c3)nc2c1)c1cccc2ccccc12 | -3.42 | -1.21
CC(C)(C)NC(=O)CSc1nc2ccc(Cl)cc2o1 | -2.67 | -0.828
Cn1c(=O)c2c(nc(Oc3ccc(Cl)cc3)n2Cc2ccccc2Br)n(C)c1=O | -3.02 | -0.9

SMILES | corrected activity, negative = more killing [%] | z-score
O=c1nc(C=Cc2ccc(Br)cc2)cc(C(F)(F)F)[nH]1 | 0.858 | 0.256
CC(C)Oc1ccc(CNC2CCOC(C)(C)C2)cc1 (configuration not stated) | -3.04 | -1.2
O=C(Nc1ccc(N2CCN(Cc3ccccc3Cl)CC2)cc1)c1ccco1 | 1.61 | 0.895
CC1=C(C)CC(C(=O)Nc2ccc(S(=O)(=O)N3CCOCC3)cc2)C(C(=O)O)C1 (configuration not stated) | -10.2 | -3.17
O=C(NCC1CCCO1)c1ccc(COc2ccc(Cl)cc2)cc1 (configuration not stated) | -2.84 | -1.58
O=C(Nc1c[nH]c(=O)[nH]c1=O)c1ccc(N2C(=O)C3C4C=CC(C4)C3C2=O)cc1 (configuration not stated) | 0.344 | 0.184
COc1cccc(C(=O)N2CCN(CC3CC=CCC3)CC2)c1OC (configuration not stated) | -3.28 | -1.46
O=[N+]([O-])c1ccc2[nH]c3c(c2c1)CCCC3NC1Cc2ccccc2C1 (configuration not stated) | 0.0593 | 0.0259
Cc1ccc(C=C(NC(=O)c2ccc(C)cc2)c2nc3ccccc3[nH]2)cc1 | -1.41 | -0.73
CC(=O)c1cccc(NC(=O)c2ccc(NS(=O)(=O)c3ccccc3)cc2)c1 | -4.58 | -1.71
O=C(CNc1ccc(Br)cc1)c1ccccc1 | -3.77 | -1.4
CC1CCC2C(=O)N(c3ccc(NCCc4ccccn4)c([N+](=O)[O-])c3)C(=O)C2C1 (configuration not stated) | -4.66 | -1.69
COc1ccc(C(=O)Nc2ccc(NC(=O)c3ccc(C(C)(C)C)cc3)cc2)cc1[N+](=O)[O-] | -5.92 | -2.1
O=C1CSc2ccc(S(=O)(=O)N3CCOCC3)cc2N1 | -4.98 | -1.34
CCOc1cc(C(=S)N2CCCCC2)ccc1OC(=O)c1ccc(OC)cc1 | -5.85 | -2.2
COc1ccc(Nc2ccncc2[N+](=O)[O-])cc1 | -5.75 | -3.2
CN1CCc2c(sc3c2C(=O)NC(c2cccc(OCc4ccccc4)c2)N3)C1 (configuration not stated) | -3.2 | -0.991
COC(=O)c1cc(NC(=O)c2cc3nc(-c4ccc(Cl)cc4)cc(C(F)(F)F)n3n2)cc(C(=O)OC)c1 | -8 | -2.54
COc1ccc(-c2coc3c(C)c4oc(=O)c5c(c4cc23)CCC5)cc1 | -3.7 | -1.1
CC1CCC(NC2CCCc3c2[nH]c2ccc([N+](=O)[O-])cc32)C1 (configuration not stated) | 3.64 | 1.59
